We go through 118 compounds from PubChem BioAssay AID488969 (Vanderbilt High Throughput Screening Facility, 2010).

The full ranking holds about 110,000 compounds; the median of “z-score” is about -0.1, and the highest 2% start at about 2. Many of the other results were omitted from the sample, so the highest values are more common in it than they were. Active and inactive are the calls of the source.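 Rule for the calls: active = z-score in the third read window above 3 or below -3; inactive = the rest.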

In the experiment the target is Metabotropic glutamate receptor 8 (Rattus norvegicus) (UniProt P70579). Nature of the experiment: mGluR8 Gi/Go-coupled signaling modulation – cell-based, rat, thallium flux, HTS, primary screen (AID 488969). Conditions: HEK293 rat mGluR8, GIRK (G protein-gated inwardly rectifying potassium channel) thallium flux, FluoZin2; at 10 µM; stronger effect = higher value; submaximal glutamate (EC20) added with thallium.
Metabotropic glutamate receptor 8 (Rattus norvegicus), sequence (P70579 whole entry, looked up): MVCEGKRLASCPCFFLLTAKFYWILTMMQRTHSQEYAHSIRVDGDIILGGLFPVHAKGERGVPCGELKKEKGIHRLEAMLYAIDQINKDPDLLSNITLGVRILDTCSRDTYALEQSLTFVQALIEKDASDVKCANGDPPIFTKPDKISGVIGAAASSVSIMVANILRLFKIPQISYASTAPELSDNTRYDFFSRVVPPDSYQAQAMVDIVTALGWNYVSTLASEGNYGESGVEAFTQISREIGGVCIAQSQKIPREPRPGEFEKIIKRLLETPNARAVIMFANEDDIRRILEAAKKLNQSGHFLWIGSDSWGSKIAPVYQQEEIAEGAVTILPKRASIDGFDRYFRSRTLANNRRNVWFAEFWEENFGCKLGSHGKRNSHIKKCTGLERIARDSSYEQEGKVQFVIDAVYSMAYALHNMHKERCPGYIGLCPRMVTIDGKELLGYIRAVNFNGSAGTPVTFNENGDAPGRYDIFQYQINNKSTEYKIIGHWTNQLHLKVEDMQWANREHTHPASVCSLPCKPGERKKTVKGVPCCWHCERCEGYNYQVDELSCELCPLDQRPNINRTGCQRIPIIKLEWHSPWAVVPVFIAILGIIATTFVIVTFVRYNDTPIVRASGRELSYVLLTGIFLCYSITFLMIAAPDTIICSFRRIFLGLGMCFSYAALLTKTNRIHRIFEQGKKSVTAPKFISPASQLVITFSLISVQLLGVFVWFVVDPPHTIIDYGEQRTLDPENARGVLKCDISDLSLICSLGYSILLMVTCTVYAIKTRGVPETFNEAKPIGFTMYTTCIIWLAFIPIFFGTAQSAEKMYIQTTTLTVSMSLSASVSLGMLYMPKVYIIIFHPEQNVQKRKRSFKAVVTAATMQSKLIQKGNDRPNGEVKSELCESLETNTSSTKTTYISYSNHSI
`C/C(=N\NC(=O)C(=O)Nc1cccc(C(F)(F)F)c1)c1ccc(Cl)s1` registered a z-score of 0.376.

In the case of `CC(=O)NC1(C(F)(F)F)C(=O)NC(C)=C1C#N` (stereo not drawn), the z-score is -1.29.

Turning to `CCOC(=O)N1CCN(C(=O)CCCn2c(=S)[nH]c3ccc(Br)cc3c2=O)CC1`, the z-score is 1.24.

`Fc1cc(F)c2nc(N3CCCCC3)sc2c1` registered a z-score of -0.14.

For the compound `COc1ccc(/C=c2\s/c(=C/C(=O)c3ccc(C)cc3)[nH]c2=O)cc1OC`, the z-score came to 0.46.

In turn, `Cc1ccccc1OCC(=O)NC1=NCCS1` displayed a z-score of 0.0476.

Compound `CN(CC(=O)Nc1ccccc1Br)Cc1nc2ccccc2c(=O)[nH]1` gave a z-score of 0.733.

In the case of `N#Cc1ccccc1CSc1ccc(-c2nc3ccccc3[nH]2)cn1`, the z-score is -0.154.

Regarding `O=C(Nc1ccccc1)Nc1ccc2snnc2c1`, the z-score was -0.373.

In the case of `C=CCn1c(-c2cccc(OC)c2)n[nH]c1=S`, the z-score is -0.21.

`O=C(c1ccc(Cl)cc1)c1cnc2ccccn12` displayed a z-score of -0.0464.

For `COn1c(=O)c(-c2cccs2)[n+]([O-])c2ccccc21`, the z-score was 1.16.

Compound `COC(=O)c1cc(=O)nc2sccn12` showed a z-score of -0.417.

Take `CC(C)(C)c1ccc(OCC(=O)NNC(=O)CCc2ccccc2)cc1`: the z-score is 0.639.

For the compound `Cc1cccc(C(=O)NC(=S)NNC(=O)c2cccs2)c1`, the z-score is 5.42 (active).

`COc1ccc(/C=N/NC(=O)c2nc(-c3ccccc3)cc(-c3ccccc3)n2)cc1`: the z-score was 8.06 (active).

In the case of `CC(C)Cn1c(N)c(C(=O)CSc2nnnn2C)c(=O)n(C)c1=O`, the z-score was -0.302.

`CCOC(=O)c1c(N)nn(C(=O)CC)c1-c1ccccc1`: the z-score was -0.667.

In turn, `S=C(Nc1cccc(Cl)c1)Nc1cccc2cnccc12` registered a z-score of 2.74.

As for `Cc1cccc(OCC(O)CN2C(C)(C)CC(O)CC2(C)C)c1` (stereo not drawn), the z-score is 9.44 (active).

As for `Cc1nnc2sc(SCc3ccccc3)nn2c1=O`, the z-score was -0.0579.

Compound `CC1CCc2nn(CC(=O)N3CCc4ccccc43)cc2C1` (stereo not drawn) displayed a z-score of 0.16.

In the case of `Cc1cccc(C(=O)NC(=S)Nc2ccccc2C(F)(F)F)c1`, the z-score was 3.38 (active).

With `Fc1ccc(/C=N/n2c(-c3cccs3)n[nH]c2=S)cc1`, the z-score was 4.92 (active).

Compound `Cc1ccc(NC(=S)NNc2ncc(C(F)(F)F)cc2Cl)cc1` displayed a z-score of 2.19.

`COC(=O)Nc1nnc(Cc2ccc(Cl)cc2)s1`: the z-score is 2.4.

In turn, `COc1ccccc1C(OC(=O)c1ccco1)C(=O)NC(C)(C)C` (stereo not drawn) returned a z-score of -0.346.

Regarding `CCCOc1ccc(-c2csc(N)n2)cc1[N+](=O)[O-]`, the z-score is -0.349.

`O=C(CN1CCC(n2nnc3cc(F)ccc32)CC1)N1CCc2ccccc2C1`: the z-score was -0.899.

In turn, `O=C(Cn1cc([N+](=O)[O-])cn1)N1CCc2ccccc21` returned a z-score of 0.0712.

Turning to `COc1ccc(NC(=S)Nc2ccc(S(=O)(=O)N3CCOCC3)cc2)c(OC)c1`, the z-score was 0.108.

In turn, `Cc1c(NC(=O)CC(=O)Nc2c(C)n(C)n(-c3ccccc3)c2=O)c(=O)n(-c2ccccc2)n1C` showed a z-score of -0.0936.

In turn, `Nn1c(SCc2ccccc2)nnc1-c1ccccn1` yielded a z-score of 0.00631.

`CCOc1cc(N2CCOCC2)c(OCC)cc1NC(=O)COC(=O)c1cccc2ccccc12`: the z-score was -0.0215.

Compound `COC(=O)c1cc(OC)c(OC)cc1NC(=O)c1ccc(C)o1` had a z-score of -0.653.

Take `CCCn1c(SCC(=O)/C(C#N)=C(\C)N)n[nH]c1=O`: the z-score was -0.649.

In the case of `CCCC(=O)NC(=S)Nc1ccccc1C(F)(F)F`, the z-score is 0.25.

Compound `COc1ccc(COC(=O)Nc2cc3c(C(F)(F)F)nn(C)c3s2)cc1` showed a z-score of -0.456.

Take `COC(=O)C1=NN(C(=O)c2ccc(C)cc2)C(O)(c2ccc(Cl)cc2)C1` (stereo not drawn): the z-score is 8.48 (active).

Compound `CSc1ccc(N2CCN(CCCNC(=O)Nc3ccccc3F)CC2)cc1` came in with a z-score of 0.699.

On to `CCC(=O)NCCCCNC(=O)CC`, for which the z-score is 0.217.

For `CC(=O)Nc1cc(C(F)(F)F)ccc1Oc1cccc(Br)c1`, the z-score stood at -0.653.

With `COC(=O)c1ccc(NC(=O)CNCc2ccncc2)cc1`, the z-score was -0.143.

For `CCOc1cc([C@H]2[C@@H]3CCCC[C@]3(O)CCN2CC(=O)NCc2ccco2)ccc1O`, the z-score was -0.351.

Compound `N#C/C(=C\c1cn(CCOc2ccccc2F)c2ccccc12)C(=O)NCc1cccs1` had a z-score of -0.0588.

On to `CC(C)(C)c1cc(NC(=O)COC(=O)c2ccc3c(=O)n4c(nc3c2)CCC4)n(-c2ccccc2)n1`, for which the z-score is -0.264.

The compound `COc1ccccc1NC(=O)Cc1nn(C)c(=O)c2ccccc12` gave a z-score of -0.677.

With `CC(=O)Nc1ccc(S(=O)(=O)Nc2nnc(C(C)(C)C)s2)cc1`, the z-score is 0.307.

Turning to `CNC(=S)N/N=C/c1c(C)nn(-c2cccc(Cl)c2)c1Cl`, the z-score stood at -0.134.

`O=C(Nc1cc([N+](=O)[O-])ccc1F)c1cccs1` returned a z-score of -0.0753.

On to `O=C(/C=C/c1ccc(Cl)cc1Cl)NC(=S)Nc1ccc(CN2CCOCC2)cc1`, for which the z-score worked out at 0.0804.

The compound `CCOC(=O)N1CCN(C(=O)N2CCOCC2)CC1` registered a z-score of 0.275.

Turning to `CCOc1ccc(-n2nnnc2-c2nc3ccccc3s2)cc1`, the z-score is -0.319.

The compound `CCOC(=O)c1ccc(Oc2c(C)oc3cc(OS(C)(=O)=O)ccc3c2=O)cc1` registered a z-score of -0.214.

The compound `O=C(Nc1ccc2c(c1)OCCO2)c1ccc2nccnc2c1` returned a z-score of 0.215.

Regarding `CC(C)[C@H](NC(=O)NCCc1ccc(Cl)cc1)C(=O)O`, the z-score is 0.54.

Regarding `COc1ccccc1NC(=S)NNC(=S)Nc1ccc(OC(F)F)cc1`, the z-score was -0.345.

`CC(C)(C)NCCOc1ccc(Br)cc1` came in with a z-score of -0.0295.

`O=C(NCc1cccs1)c1cc(-c2cccc(Cl)c2)on1` came in with a z-score of -1.01.

As for `Clc1ccc(-n2ncc3c(NCc4ccc5c(c4)OCO5)ncnc32)cc1`, the z-score came out at -0.426.

With `COc1ccccc1N1CCN(Cc2cc(Br)c(O)c3ncccc23)CC1`, the z-score is 3.32 (active).

As to `C/C(N)=C(/C#N)C(=O)CSc1nc2ccccc2c(=O)n1CCCO`, the z-score turned out to be -0.389.

Turning to `O=C(Nc1ccc2c(c1)oc1ccccc12)c1ccc2c(c1)OCO2`, the z-score turned out to be 0.81.

Compound `CC(C)(C)n1nc2c(c1NC(=O)c1ccccc1F)CS(=O)C2` (stereo not drawn) displayed a z-score of -0.492.

For the compound `CCc1ccc2oc(-c3cccc(N)c3)nc2c1`, the z-score is -0.135.

Consider `C=CCc1cccc(/C=N/NC(=O)CCCNc2ccc(C)cc2)c1O`, for which the z-score was found to be -0.144.

`COC(=O)Cc1nnc(NC(=O)C(C)C)s1` gave a z-score of 0.0291.

With `CC(NC(=O)C1CCC1)c1ccc(Br)cc1` (stereo not drawn), the z-score stood at -0.264.

Take `CCOC(=O)NCc1ccc(S(=O)(=O)Nc2ccc(C)cc2)cc1`: the z-score was 0.21.

As to `COC(=O)Cc1c(C)nc2nc(-c3ccco3)[nH]n2c1=O`, the z-score amounted to 2.68.

Turning to `CCCCn1c(-c2csc(CC)c2)n[nH]c1=S`, the z-score is 2.15.

As to `O=C(Nc1ccc(Cl)cc1)NC1CCCCC1`, the z-score was 0.269.

`Cc1ccc(C(=O)N2CCN(c3ccc([N+](=O)[O-])c(N4CCOCC4)c3)CC2)cc1` displayed a z-score of -0.394.

For `Cc1c(NC(=O)C(C)OC(=O)c2cc(Cl)nc(Cl)c2)c(=O)n(-c2ccccc2)n1C` (stereo not drawn), the z-score is 0.0979.

`CN(C)S(=O)(=O)c1cccc(NC(=O)Cn2cnc3ccccc3c2=O)c1` registered a z-score of 0.0344.

In the case of `CC(/C=N/NC(=O)c1ccc(Br)cc1)=C\c1ccccc1`, the z-score is -1.26.

On to `CCCCNC(=S)Nc1cccc2cnccc12`, for which the z-score is -0.208.

In the case of `S=C(NCc1cccs1)Nc1cccc(Cl)c1`, the z-score is 4.52 (active).

Consider `O=C(CNC(=O)c1ccccc1)NCC1COc2ccccc2O1` (stereo not drawn), for which the z-score is 0.11.

As for `CN(C)CCNC(=O)C1CCCNC1=O` (stereo not drawn), the z-score was 0.0264.

With `Cc1cccc(C(=O)Oc2csc(=S)n2C(=O)c2cccc(C)c2)c1`, the z-score came out at 0.282.

In the case of `Cc1c(C(=O)N2CCOCC2)[nH]c2c1C(=O)CC(c1ccc(Cl)cc1)C2` (stereo not drawn), the z-score is -0.803.

`Cc1cc(Cl)ccc1NC(=S)NCc1ccc(Cl)cc1` came in with a z-score of 0.0662.

Compound `Cc1ccc(/C=C2/NC(=O)N(Cc3ccccc3)C2=O)s1` showed a z-score of -0.0544.

In turn, `N#Cc1nc(Cc2ccccc2)oc1N1CCN(c2cccc(Cl)c2)CC1` displayed a z-score of 0.287.

`CC(c1ccccc1)N1C(=O)c2ccc(C(=O)NCc3ccco3)cc2C1=O` (stereo not drawn) showed a z-score of -0.54.

`CCOC(=O)c1cc2n(c1/N=C/N(C)C)-c1ccccc1C2=O` registered a z-score of -0.437.

In turn, `COc1cc(NC(=O)COc2cccc(OC)c2)cc(OC)c1` gave a z-score of 0.638.

Turning to `C=CCc1c(C)nc(SC)nc1Nc1ccccc1`, the z-score is -0.563.

Consider `O=C(c1ccco1)N1CCN(S(=O)(=O)c2ccc(Cl)s2)CC1`, for which the z-score was found to be -0.0642.

In the case of `CC1(C)CC(c2csc(N)n2)CCO1` (stereo not drawn), the z-score is 0.945.

`COC(=O)c1cc2sccc2n1CC(=O)N1CCCc2ccccc21` showed a z-score of 2.64.

Consider `O=C(Nc1ccc(OC(F)(F)F)cc1)c1n[nH]c(Cn2cncn2)n1`, for which the z-score was -0.0524.

`CSc1ncc(Cl)c(C(=O)Nc2nnc(SC)s2)n1`: the z-score is -0.194.

Consider `O=C(NC(=S)NCCc1ccccc1)c1ccco1`, for which the z-score was 13 (active).

In the case of `Cc1ccc2ncccc2c1[N+](=O)[O-]`, the z-score was found to be -0.242.

Compound `CC1CCN(c2ccccc2NC(=S)NC(=O)c2cccs2)CC1` displayed a z-score of 1.61.

Take `Cc1ccc(-n2c(SCC(=O)N3CC(=O)Nc4ccccc43)nc3ccccc3c2=O)cc1C`: the z-score is -0.183.

Turning to `CC(C)Oc1cccc(C(=O)NC(=S)Nc2ccccc2)c1`, the z-score was 3.26 (active).

Take `Cc1ccc(S(=O)(=O)N2CCN(C)CC2)cc1-c1nnc2c3ccccc3c(C)nn12`: the z-score was 9.27 (active).

The compound `O=C(NCc1ccc(F)cc1)C1CCN(C(=O)NCc2ccccc2)CC1` had a z-score of 0.336.

With `O=C(NC(=S)NC1CCCCCC1)c1cncc(Br)c1`, the z-score was 6.87 (active).

With `COc1ccc(C(=O)NC(=S)Nc2ccc3c(c2)Cc2ccccc2-3)cc1`, the z-score was 0.991.

Consider `Cc1cc(C)c2c(c1)/C(=N/NC(=S)Nc1ccc(F)cc1)CCC2`, for which the z-score is 2.6.

As to `Cc1ccc(CNC(=O)CCCOc2cc(=O)n(C)c3ccccc23)o1`, the z-score is -0.129.

`O=C(NC(=S)N(Cc1ccccc1)Cc1ccccc1)c1ccccc1F` came in with a z-score of -1.15.

With `COc1ccc2nc(NC(=O)CN3CCN(C)CC3)sc2c1`, the z-score turned out to be 0.194.

Compound `COc1cc(/C=N/NC(=O)CC23CC4CC(CC(C4)C2)C3)cc(Br)c1OCC(=O)N(C)C` displayed a z-score of -0.225.

Compound `COc1ccc(OCCN2CCN(C3CC(=O)N(CCC(C)C)C3=O)CC2)cc1` (stereo not drawn) gave a z-score of -0.363.

`CCOC(=O)N1CCC(NC(=O)C2CCN(c3ccc(N4CCOCC4)nn3)CC2)CC1` came in with a z-score of -0.202.

`O=C(CSc1nnc(-c2ccco2)n1-c1ccccc1)N1CCc2ccccc21` registered a z-score of 0.00192.

In the case of `CCC1CCCCN1C(=S)NC(=O)c1ccc([N+](=O)[O-])cc1` (stereo not drawn), the z-score was 9.16 (active).

For `COC(=O)C1=C(C)N(CCc2ccc(OC)cc2)C(=O)C1`, the z-score came out at 2.28.

`O=C(/C=C(\O)c1ccc(Cl)cc1)C(=O)NNC(=O)C(O)(c1ccccc1)c1ccccc1` had a z-score of -0.125.

In the case of `Cc1c(NC(=O)C(=O)/C=C(\O)c2ccc(Cl)cc2)c(=O)n(-c2ccccc2)n1C`, the z-score amounted to 2.16.

As for `Cc1c(N=C2SCC(=O)N2/N=C/c2ccccc2Cl)c(=O)n(-c2ccccc2)n1C`, the z-score worked out at 0.339.

Consider `CC(C)Sc1nc2c(c(=O)n1-c1ccc(F)cc1)SCC2`, for which the z-score is -0.98.

With `CSc1cccc(NC(=O)CN(c2cccc(C)c2)S(C)(=O)=O)c1`, the z-score is 0.00929.
